# Results taken from the supplement of paper PMC8047044.
# Where “and” joins values, the source holds several entries; their conditions need not be identical. Identical values can stand only once. Counter-ions that a name gives are not always drawn.
# Key:
# [1] = test system: Neuro-2a; assay: neurite formation score, plate-normalized to DMSO control mean 5.04 (score (0-8 scale)); higher = more or longer neurites; settings: 1 µM
# Protocol: (§1)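 Neuro-2a mouse neuroblastoma cells in PLL-coated 96-well plates were pre-treated for 1 h in DMEM(+) with each kinase inhibitor at 1 µM, then switched to serum-free DMEM(-) with inhibitor to induce neurite outgrowth and fixed about 2-3 h later. Three blinded observers scored neurite formation from 0 (no neurites) to 8 (long neurites on almost all cells).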
# [2] = test system: Neuro-2a; assay: as above; settings: 0.1 µM
# Protocol: as §1, with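 “at 0.1” for “at 1”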
SMILES,neurite formation score [1],neurite formation score [2]
c1cn2cc(-c3ccc4cn[nH]c4c3)nc(Nc3ccc(N4CCOCC4)cc3)c2n1,4.54,5.08
COc1cc(Nc2ncc3c(n2)-c2ccc(Cl)cc2C(c2c(F)cccc2OC)=NC3)ccc1C(=O)O [MLN8237 (Alisertib)],4.36,4.58
Cc1ccc(Nc2nccc(N(C)c3ccc4c(C)n(C)nc4c3)n2)cc1S(N)(=O)=O,3.91,3.71
CN(C)C/C=C/C(=O)Nc1cc2c(Nc3ccc(F)c(Cl)c3)ncnc2cc1O[C@H]1CCOC1 [Afatinib (BIBW2992)],3.57,4.54
Nc1cccc(S(=O)(=O)N2CCCN(S(=O)(=O)c3ccc4c(c3)OCCO4)CC2)c1,4.14,4.09
NC(=O)Nc1cc(-c2cccc(F)c2)sc1C(=O)N[C@H]1CCCNC1,-0.431,4.21
CCNC(=O)Nc1ccc(-c2nc3c(c(N4CCOC[C@@H]4C)n2)CCN(C2COC2)C3)cc1,4.24,3.71
CC1=CC(=O)C(C(C)C)=C/C1=N/OC(=O)c1ccccc1C [Poloxin],4.02,5.25
Cn1cc(-c2ccc3nnc(Sc4ccc5ncccc5c4)n3n2)cn1,4.24,5.04
Cc1cccc(CC(=O)N2CCc3c2ccc(-c2cn(C)c4ncnc(N)c24)c3F)n1,4.21,4.42
O=C(NCc1cccc(O)c1)Nc1nc(-c2ccncc2)cs1,5.02,5.25
Cc1cnc(Nc2ccc(OCCN3CCCC3)cc2)nc1Nc1cccc(S(=O)(=O)NC(C)(C)C)c1,4.69,3.58
Cc1[nH]c2ccccc2c1C1=C(NCCc2ccc(F)cc2)C(=O)N(C)C1=O,4.54,2.42
Cc1c(NC(=O)OC[C@@H]2COCCN2)cn2ncnc(Nc3ccc4c(cnn4Cc4cccc(F)c4)c3)c12,2.91,3.71
C[C@H]1Oc2cc(cnc2N)-c2c(nn(C)c2C#N)CN(C)C(=O)c2ccc(F)cc21,4.21,5.08
O=C1NC(=O)/C(=C/c2cccc(C(F)(F)F)c2)S1,4.36,4.92
NC(=O)c1ccc2nc(-c3ccc(Oc4ccc(Cl)cc4)cc3)[nH]c2c1,4.63,5.25
Cc1cn(-c2cc(NC(=O)c3ccc(C)c(Nc4nccc(-c5cccnc5)n4)c3)cc(C(F)(F)F)c2)cn1 [Nilotinib monohydrochloride monohydrate],4.47,3.09
"Cc1[nH]c(/C=C2\C(=O)Nc3ccccc32)c(C)c1CCC(=O)O [TSU-68 (SU6668,Orantinib)]",4.57,4.54
C[C@@H]1CCN(C(=O)CC#N)C[C@@H]1N(C)c1ncnc2[nH]ccc12,4.02 and 4.69,3.92 and 5.58
CCCCCCCCCCCCCCCCCCOP(=O)([O-])OC1CC[N+](C)(C)CC1 [Perifosine],4.57,4.88
N#CC[C@H](C1CCCC1)n1cc(-c2ncnc3[nH]ccc23)cn1 [Ruxolitinib phosphate],5.02,4.92
CCN1CCN(Cc2ccc(Nc3ncc(F)c(-c4cc(F)c5nc(C)n(C(C)C)c5c4)n3)nc2)CC1,4.57,3.04
N=C(N)NCCC(=O)O [3-Guanidinopropionic Acid],5.21,4.75
COc1cc(N2CCC(N)CC2)ccc1Nc1ncc(Cl)c(-c2c[nH]c3ccccc23)n1,4.63,4.92
CC(C)(C)n1nc(Cc2cccc3ccccc23)c2c(N)ncnc21,4.63,4.58
CS(=O)(=O)N1CCC(NC(=O)c2[nH]ncc2NC(=O)c2c(Cl)cccc2Cl)CC1,4.47,5.09
COc1cc2ncnc(Nc3ccc(O)c(Br)c3)c2cc1OC,4.47,5.09
CN(C)Cc1cccc(N=C(c2ccccc2)c2c(O)[nH]c3cc(C(=O)N(C)C)ccc23)c1,4.9,5.54
